Inconclusive results are not listed. The source made the active and inactive calls. Calls come from the whole dose curve; as a rule, active = well fitted inhibition curve with a large enough effect; inconclusive = small, poorly fitted or top-dose-only effect; inactive = flat fitted curve, though single readings scatter.
Assays:
Test in all cases: qHTS profiling for inhibitors of Plasmodium falciparum proliferation (AID 504749); note: nearly all actives have a fitted effect of over 60% in size
Settings in all cases: P. falciparum in erythrocytes, SYBR Green DNA, 72 h; series mostly up to 28.7 µM
P94_40 = system: P94_40
In short: (§1)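 P. falciparum-infected erythrocytes (0.3% parasitemia, 2.5% hematocrit) incubated with compound 72 h at 37 C, 5% CO2. Parasite DNA detected by SYBR Green after lysis, overnight at room temperature; normalised to 0.29 uM artemisinin and DMSO.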

PAD = system: PAD
In short: as §1

PC15 = system: PC15
In short: as §1

PC26 = system: PC26
In short: as §1

PC49 = system: PC49
In short: as §1

SC27B = system: SC27B
In short: as §1

TAB109 = system: TAB109
In short: as §1

TAB113 = system: TAB113
In short: as §1

TAB165 = system: TAB165
In short: as §1

W2 = system: W2
In short: as §1

Measured: Potency

S=C1SCN(Cc2ccccc2)CN1Cc1ccccc1
inactive: all assays above

Oc1cc(O)cc(O)c1
inactive: all assays above

Cc1c(Cl)cccc1Nc1ncccc1C(=O)O
inactive: all assays above

O=C(O)CCC/C=C\C[C@@H]1[C@@H](/C=C/[C@@H](O)COc2cccc(Cl)c2)[C@H](O)C[C@@H]1O
inactive: all assays above

CCC(Cc1c(I)cc(I)c(O)c1I)C(=O)O (stereo not given)
inactive: all assays above

CC(C)CCC[C@@H](C)[C@H]1CC[C@H]2[C@@H]3CC=C4C[C@@H](O)CC[C@]4(C)[C@H]3CC[C@]12C
inactive: all assays above

OC[C@H]1O[C@@](CO)(O[C@H]2O[C@H](CO)[C@@H](O)[C@H](O)[C@H]2O)[C@@H](O)[C@@H]1O
inactive: all assays above

CC(=O)Oc1cccc2c1C(=O)c1c(OC(C)=O)cc(C(=O)O)cc1C2=O
inactive: all assays above

O=C1CCC(=O)N1CO
inactive: all assays above

COc1ccc(C(=O)c2ccc(C)cc2)c(O)c1
inactive: all assays above

CNC(=O)OCc1cccc(COC(=O)NC)n1
inactive: all assays above

Cc1ccc(S(=O)(=O)O)cc1C
inactive: all assays above

CCCCCCCCCCCCCCCCCC(=O)OC[C@@H](O)[C@H]1OC[C@H](O)[C@H]1O
inactive: all assays above

O=C1c2ccccc2C(=O)C1c1ccc(Cl)cc1
inactive: all assays above

Nc1nc(=O)n([C@@H]2CS[C@H](CO)O2)cc1F
inactive: all assays above

CC(=O)Nc1ccc(OC(=O)c2ccccc2O)cc1
inactive: all assays above

OC[C@H]1O[C@@H]2O[C@H]3[C@H](O)[C@@H](O)[C@@H](O[C@H]4[C@H](O)[C@@H](O)[C@@H](O[C@H]5[C@H](O)[C@@H](O)[C@@H](O[C@H]6[C@H](O)[C@@H](O)[C@@H](O[C@H]7[C@H](O)[C@@H](O)[C@@H](O[C@H]1[C@H](O)[C@H]2O)O[C@@H]7CO)O[C@@H]6CO)O[C@@H]5CO)O[C@@H]4CO)O[C@@H]3CO
inactive: all assays above

CCC(C)[C@@H](N)C(=O)O (stereo not given in full)
inactive: all assays above

Cc1ncc(C[n+]2csc(CCOP(=O)(O)O)c2C)c(N)n1
inactive: all assays above

CCCCCCCCCCCCCCCCCC(=O)OCC(C)O (stereo not given)
inactive: all assays above

CC1(O)CCC(C(C)(C)O)CC1 (stereo not given)
inactive: all assays above

CCCc1nc(C(C)(C)O)c(C(=O)OCc2oc(=O)oc2C)n1Cc1ccc(-c2ccccc2-c2nn[nH]n2)cc1
inactive: all assays above

CCCOc1cc(N)ccc1C(=O)OCCN(CC)CC
inactive: all assays above

O=C(O)Cc1cc(I)c(Oc2ccc(O)c(I)c2)c(I)c1
inactive: all assays above

O=S(=O)(O)CCCS(=O)(=O)O
inactive: all assays above

CC1=C(/C=C/C(C)=C/C=C/C(C)=C/C(=O)Oc2c(C)c(C)c3c(c2C)CC[C@@](C)(CCC[C@H](C)CCC[C@H](C)CCCC(C)C)O3)C(C)(C)CCC1
inactive: all assays above

CCCCC(CC)COS(=O)(=O)O (stereo not given)
inactive: all assays above

c1ccc(-n2cnnn2)cc1
inactive: all assays above

COc1ccc(C(=O)CCC(=O)O)c2ccccc12
inactive: all assays above

CC(C)[C@H](N)C(=O)OCC(CO)OCn1cnc2c(=O)[nH]c(N)nc21 (stereo not given in full)
inactive: all assays above

CCCc1ccc(C(=O)O)cc1
inactive: all assays above

O=C(O)COc1ccccc1/C=N/NC(=O)c1ccncc1
inactive: all assays above

O=P(O)(O)OC[C@H](O)CO
inactive: all assays above

Cc1ccc(S(=O)(=O)NCl)cc1
inactive: all assays above

C=CC(=O)O
inactive: all assays above

c1ccc2ccccc2c1
inactive: all assays above

FC(F)(F)COCC(F)(F)F
inactive: all assays above

CC12CCC(C1)C(C)(C)C2=O (stereo not given)
inactive: all assays above
